Data: PubChem BioAssay AID1928 (Vanderbilt High Throughput Screening Facility, 2009)
The source made the active and inactive calls. How the calls were made is not given here.

Molecular target: Muscarinic acetylcholine receptor M5 (Homo sapiens) (UniProt P08912)
Assay: ACh potency shift at human M5 – cell-based, analogs, calcium, selectivity assay for M4 PAM project, SAR follow-up (AID 1928)

Muscarinic acetylcholine receptor M5 (Homo sapiens), sequence (P08912 whole entry, looked up): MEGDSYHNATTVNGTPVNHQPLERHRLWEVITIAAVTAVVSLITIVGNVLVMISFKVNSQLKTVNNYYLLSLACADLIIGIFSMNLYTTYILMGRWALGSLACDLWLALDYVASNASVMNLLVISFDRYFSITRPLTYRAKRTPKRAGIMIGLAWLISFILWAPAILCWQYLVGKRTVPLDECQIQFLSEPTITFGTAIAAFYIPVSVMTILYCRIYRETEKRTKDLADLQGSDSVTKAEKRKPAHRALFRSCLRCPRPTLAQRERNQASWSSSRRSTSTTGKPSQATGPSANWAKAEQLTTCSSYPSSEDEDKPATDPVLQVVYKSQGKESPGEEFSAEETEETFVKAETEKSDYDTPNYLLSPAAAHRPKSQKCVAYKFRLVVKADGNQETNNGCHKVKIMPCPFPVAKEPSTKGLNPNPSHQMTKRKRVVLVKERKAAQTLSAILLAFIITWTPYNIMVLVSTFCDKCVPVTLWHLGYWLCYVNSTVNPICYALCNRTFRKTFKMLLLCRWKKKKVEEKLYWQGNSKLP

Question: Which outcome does the source give for `COc1ccc(CNC(=O)c2sc3nc(OCc4ccncc4)cc(C)c3c2N)cc1` here?
Answer: inactive

Question: With `Cc1cc(OCc2ccncc2)nc2sc(C(=O)NCc3cccc(F)c3F)c(N)c12` as the molecule, how does the outcome read?
Answer: inactive

Question: `Cc1cc(OCc2ccncc2)nc2sc(C(=O)NCc3cc(F)ccc3F)c(N)c12` was tested. Which outcome did it give?
Answer: inactive

Question: `Cc1cc(OCCN2CCOCC2)nc2sc(C(=O)NC(C)(C)C)c(N)c12` was tested. Which outcome did it give?
Answer: inactive
